Compounds without any hit were thinned out: in the full panel of roughly 83,000, 20% have a hit.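 Single-dose data. Exposure time 48 hours. Values below 10 considered active.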 Unmarked numbers belong to inactive results. Calls of active or inactive are those of the source.
Columns and labels:
Assay in all cases: NCI-60 one-dose screen, 48 h (100 = growth as untreated, 0 = no growth, -100 = all killed)
Conditions in all cases: 10 µM
SK-MEL-2 melanoma = system: SK-MEL-2 melanoma
EKVX NSCLC = system: EKVX NSCLC
SN12C renal = system: SN12C renal
UO-31 renal = system: UO-31 renal
TK-10 renal = system: TK-10 renal
ACHN renal = system: ACHN renal
CAKI-1 renal = system: CAKI-1 renal
A498 renal = system: A498 renal
CCRF-CEM leukemia = system: CCRF-CEM leukemia
MOLT-4 leukemia = system: MOLT-4 leukemia

SMILES	growth (SK-MEL-2 melanoma)	growth (EKVX NSCLC)	growth (SN12C renal)	growth (UO-31 renal)	growth (TK-10 renal)	growth (ACHN renal)	growth (CAKI-1 renal)	growth (A498 renal)	growth (CCRF-CEM leukemia)	growth (MOLT-4 leukemia)
Cc1cc(=O)oc2cc(OCCCCOc3ccc(/C=C/C(=O)Nc4ccccc4[N+](=O)[O-])cc3)ccc12	117%	105%	100%	90.6%	104%	108%	100%	127%	99.8%	108%
O=C(CSc1nnc(-c2c[nH]c3ccccc23)n1-c1ccccc1)Nc1ccc(C(=O)/C=C/c2ccccc2Cl)cc1	93.5%	67.2%	84.5%	51.6%	103%	74.5%	74%	101%	88.2%	55.6%
O=C(N/N=C/c1ccc(B(O)O)o1)c1[nH]c2ccc(Br)cc2c1-c1ccccc1	26.5%	44.3%	31.2%	42.2%	64.7%	44.8%	30%	76.5%	3.97% (active)	16.9%
Cc1ccc(C(=O)CSc2nnc(-c3c[nH]c4ccccc34)n2-c2ccccc2)cc1	84.7%	53%	24.9%	30.3%	-2.18% (active)	20.4%	12.4%	85.8%	60.8%	61.7%
O=C(CSc1nnc(-c2c[nH]c3ccccc23)n1-c1ccccc1)c1ccc(Br)cc1	-19.5% (active)	10.8%	72.9%	26%	64.9%	37.4%	44.3%	36%	86.4%	92.2%
OCc1[nH]nc2cc(Nc3ncc4ccc(Br)c(OC5CCC(O)CC5)c4n3)ccc12 (stereo not given)	-75.8% (active)	-27.8% (active)	1.92% (active)	-27.2% (active)	-89.6% (active)	0.365% (active)	-17.2% (active)	-26.7% (active)	0.234% (active)	1.17% (active)
C/C(=C\c1ccc(O)cc1O)c1ccc2ccc(O)cc2[o+]1	91.1%	68.1%	44.9%	50.7%	116%	45%	58.5%	147%	55.8%	29.3%
Cc1ccc(/C=C/C(=O)c2ccc(NC(=O)CSc3nnc(-c4c[nH]c5ccccc45)n3-c3ccccc3)cc2)c(C)c1	87.7%	63.7%	27.1%	65.9%	73.4%	59.5%	66.9%	106%	83.1%	43.6%
CC1=C(C(=O)OC(C)C)C(c2ccc(O)cc2)NC(=S)N1 (stereo not given)	99.2%	92.5%	105%	96.2%	95.5%	109%	98%	138%	101%	94.8%
N#Cc1c(-c2ccc(F)cc2)nc(SCc2ccc(F)cc2)nc1N1CCOCC1	78.7%	60.1%	72.9%	86%	77.6%	46.7%	30.7%	71.9%	87.1%	91.6%
CCCSc1nc(NC2CC2)c(C#N)c(-c2ccc(OC)cc2)n1	118%	101%	91.9%	93.6%	106%	85.2%	86.9%	100%	97.1%	100%
CCCn1c(=O)c2[nH]c(-c3ccc(OCc4nc5ccc(C)cc5[nH]4)cc3)nc2n(CCC)c1=O	52.1%	9.33% (active)	-5.67% (active)	-91% (active)	-51.8% (active)	-88.2% (active)	6.1% (active)	-79.8% (active)	46.8%	15.2%
CSc1nc(-c2cccc(C)c2)c2cc(-c3ccccc3)n(C)c2n1	12.2%	18.4%	20%	29.8%	58.1%	32.4%	26.2%	65.5%	17.5%	16.8%
COc1cc2c(c(OC)c1OC)C(=O)CC(c1cccc(NC(=O)c3cccc(N)c3)c1)O2 (stereo not given)	85.2%	91.9%	74.3%	58.6%	118%	84.6%	65.9%	98.8%	49.4%	43.1%
CCOC(=O)N/C(=C1/OCCN1C)[P+](c1ccccc1)(c1ccccc1)c1ccccc1	79.9%	64.3%	76.6%	87.2%	92.1%	107%	102%	115%	67.5%	83.7%
O=C(Nc1cccc(C(F)(F)F)c1)c1cncc(C#Cc2cnc3ccc(N4CCOCC4)nn23)c1	-26.3% (active)	-22.3% (active)	4.67% (active)	-31.7% (active)	27.3%	3.28% (active)	6.18% (active)	-87.8% (active)	10.6%	3.44% (active)
O=C(CSc1nnc(-c2ccc3nc(-c4ccc(Cl)cc4)[nH]c3c2)o1)Nc1ccc(Br)cc1	-69.6% (active)	27.9%	-89.2% (active)	21.9%	86%	-62.5% (active)	-27.8% (active)	66.1%	6.06% (active)	-0.919% (active)
Cc1ccc(-c2cc(C(=O)N=Nc3c(O)[nH]c4ccccc34)c3ccccc3n2)cc1	101%	38.4%	-9.28% (active)	51.6%	63.4%	25.8%	24.3%	88.2%	22.9%	31.7%
Cc1ccc(F)cc1N/C=c1\s/c(=C(\C#N)C(=O)Nc2ccccc2)n(-c2ccccc2)c1=O	94.7%	86.7%	46.9%	45.5%	84.4%	-20.1% (active)	19.8%	-16.7% (active)	84.7%	90.3%
Cc1noc2c(Cc3ccc([N+](=O)[O-])cc3)nn(CC(=O)N/N=C/c3ccc(Cl)cc3)c(=O)c12	90.5%	79.8%	54%	40.8%	71.9%	19.4%	52.3%	80.1%	95.6%	97.8%
COc1ccc2[nH]cc(/C=N/Nc3ccc(Br)cn3)c2c1	73.5%	22.9%	23.7%	11%	54%	26.7%	30.9%	50.7%	11.2%	24.6%
COc1ccc(C(=O)Nc2ccc(-c3ccc4c(c3)NC(=O)/C4=C\c3ccc[nH]3)cc2)cc1	99.5%	7.85% (active)	64.9%	81.3%	98.8%	60.7%	72.7%	118%	26%	55.6%
O=C1CCC(N2Cc3cc(CC(=O)Nc4ccc(N5CCCCC5)cc4)ccc3C2=O)C(=O)N1 (stereo not given)	74.7%	83.4%	46.7%	21%	67.5%	92.4%	87.6%	12.7%	16.9%	-7.39% (active)
O=C1CCC(N2Cc3cc(NC(=O)COc4ccccc4)ccc3C2=O)C(=O)N1 (stereo not given)	98.3%	78.6%	73.6%	28.5%	66%	91.9%	92.3%	75.1%	22.7%	11.5%
COc1ccsc1/C=N/NC(=O)c1[nH]c2ccc(Br)cc2c1-c1ccccc1	20.7%	15.2%	-3.76% (active)	11.4%	16.1%	-0.91% (active)	3.46% (active)	20.3%	-12.5% (active)	-11.4% (active)
CCCCOc1ccc(Nc2nc3ccccc3nc2Nc2ccc(OCCCC)cc2)cc1	99.5%	82.2%	95.9%	85.3%	91.9%	97.7%	91.8%	105%	69.1%	68.3%

From PubChem BioAssay (NCI)
